“And” between values parts separate entries of the source, which are not always exact repeats. Equal values may be shown once.
What was measured:
[1] = biological target: Bromodomain-containing protein 4 (Homo sapiens) (UniProt O60885); details: Compound concentration 20.0 uM, Protein concentration 2.0 uM, Result type QC Liability
[2] = biological target: T1, Transcription intermediary factor 1-alpha (Homo sapiens) (UniProt O15164); details: Compound concentration 20.0 uM, Protein concentration 2.0 uM, Result type QC Liability
T1 sequence (whole entry): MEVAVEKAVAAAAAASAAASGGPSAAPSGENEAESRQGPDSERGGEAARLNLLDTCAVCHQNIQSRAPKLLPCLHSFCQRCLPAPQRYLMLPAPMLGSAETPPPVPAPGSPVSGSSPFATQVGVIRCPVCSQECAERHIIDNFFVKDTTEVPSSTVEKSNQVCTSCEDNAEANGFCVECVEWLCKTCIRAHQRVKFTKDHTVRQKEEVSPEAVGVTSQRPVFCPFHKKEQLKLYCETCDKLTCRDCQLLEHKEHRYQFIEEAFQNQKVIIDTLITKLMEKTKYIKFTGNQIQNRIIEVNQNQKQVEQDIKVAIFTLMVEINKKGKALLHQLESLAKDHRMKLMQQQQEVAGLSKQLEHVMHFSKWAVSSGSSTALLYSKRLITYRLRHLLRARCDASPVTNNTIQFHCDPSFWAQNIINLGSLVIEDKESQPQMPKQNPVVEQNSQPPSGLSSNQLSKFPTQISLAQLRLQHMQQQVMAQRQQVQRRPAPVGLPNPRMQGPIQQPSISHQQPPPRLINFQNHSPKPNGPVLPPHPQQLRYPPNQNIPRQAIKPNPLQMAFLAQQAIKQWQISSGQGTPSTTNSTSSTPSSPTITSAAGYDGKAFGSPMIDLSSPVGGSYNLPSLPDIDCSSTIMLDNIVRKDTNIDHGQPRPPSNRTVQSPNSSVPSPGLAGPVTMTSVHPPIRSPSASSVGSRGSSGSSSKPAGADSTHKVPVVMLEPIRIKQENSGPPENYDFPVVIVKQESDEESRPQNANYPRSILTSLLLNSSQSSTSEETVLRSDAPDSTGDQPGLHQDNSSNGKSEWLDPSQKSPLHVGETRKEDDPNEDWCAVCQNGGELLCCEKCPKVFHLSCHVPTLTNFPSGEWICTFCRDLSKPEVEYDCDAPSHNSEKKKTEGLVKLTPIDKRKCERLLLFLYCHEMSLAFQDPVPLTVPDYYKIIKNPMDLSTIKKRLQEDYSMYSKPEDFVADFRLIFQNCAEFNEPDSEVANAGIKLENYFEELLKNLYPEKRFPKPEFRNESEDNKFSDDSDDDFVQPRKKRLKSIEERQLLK

Structure (SMILES) | ΔTm [1] | ΔTm [2]
Cc1cc(C2CCCNC2)ccc1Nc1ncc(Br)c(NCc2cccc3c2C(C)(C)C(=O)N3)n1 (stereo unspecified) | -4.96 °C | -2.52 °C
COc1cc(-c2cc([C@H](O)C3CC3)n3ncnc(N)c23)ccc1CO | 0.22 °C | 0.24 °C
O=C(Nc1ccnc(NC(=O)C2CC2)c1)c1c(Cl)cccc1Cl | -1.81 °C | -3.69 °C
CCn1c(=O)c2c(C)c(C(=O)N3CCC(O)CC3)sc2n(CCC(F)(F)F)c1=O | -12.7 °C | 0.23 °C
Oc1c(CN2CCCC2)cc(COCc2ccccc2)c2cccnc12 | -2.69 °C | -4.08 °C
O=C(NCCS(=O)(=O)c1ccc(C(F)(F)F)cn1)c1ccc(Cl)cc1 | -3.11 °C | -2.42 °C
CN1CCC(C#N)(NC(=O)[C@@H](NC(=O)N2CCOCC2)C(C)(C)C)CC1 | 0.17 °C | 0.14 °C
Fc1ccc(-c2nc(-c3c(F)cccc3F)[nH]c2-c2ccncc2)cc1 | 0.95 °C | -2.15 °C
Cc1cc(NC(=O)c2cccc(NC(=O)/C=C/CN(C)C)c2)ccc1Nc1nccc(-c2cccnc2)n1 | -1.31 °C | -1.44 °C
CCO[C@H](COc1ccc(C(F)(F)F)cc1)CSc1ccc(OCC(=O)O)c(C)c1 | -2.72 °C | -3.26 °C
CC(C)(O)[C@H](F)CN1Cc2cc(NC(=O)c3cnn4cccnc34)c(N3CCOCC3)cc2C1=O | -0.35 °C | -2.63 °C
CS(=O)(=O)CCNCc1ccc(-c2ccc3ncnc(Nc4ccc(OCc5cccc(F)c5)c(Cl)c4)c3c2)o1 | -2.54 °C | -3.02 °C
Cc1nccn1-c1ccc(Sc2cccc(C3(C(N)=O)CCOCC3)c2)cc1 | -0.68 °C | -1.02 °C
CCO[C@@H](Cc1ccc(OCCc2ccc(OS(C)(=O)=O)cc2)cc1)C(=O)O | -0.9 °C | -3.53 °C
CN1C(=O)[C@@H](NC(=O)c2cc(Cc3ccccc3)on2)COc2ccccc21 | -1.02 °C | -3.21 °C
Cc1cc2nc(N3CCC(C(=O)NC4CCCC4)CC3)n(C(C)C)c2cc1C | -0.57 °C | -0.87 °C
Cc1cc(OC2CCS(=O)(=O)CC2)cc(C)c1-c1cccc(COc2ccc(C(=O)O)c(F)c2)c1 | -3.26 °C | -2.6 °C
CNC(=O)c1ccc2c(c1)NC(=O)/C2=C(\Nc1ccc(CN2CCCCC2)cc1)c1ccccc1 | -3.03 °C | -3 °C
CN1CCc2cc(Nc3ncc(C(F)(F)F)c(NCc4cc[nH]n4)n3)ccc2C1 | -1.83 °C | -1.85 °C
Cn1c(Nc2c(Cl)cccc2Cl)nc2ccc3nc[nH]c(=O)c3c21 | -3.08 °C | -3.83 °C
CCN1CCN(Cc2ccc(Nc3ncc(F)c(-c4cc(F)c5nc(C)n(C(C)C)c5c4)n3)nc2)CC1 | -1.43 °C | -2.28 °C
C=CC(=O)Nc1cccc(C(=O)Nc2ccc(Nc3cc(-c4c(-c5ccc(F)cc5)nc(SC)n4C)ccn3)cc2)c1 | -0.7 °C | -0.89 °C
CC(C)(C)OC(=O)CN1C(=O)c2c(OCC(=O)O)cccc2Oc2ccc(C(F)(F)F)cc21 | 0 °C | 0.32 °C
CC(C)N1CCN(Cc2cnc(-c3cc(-c4cccc5[nH]ccc45)cc4[nH]ncc34)o2)CC1 | 0 °C | -2.06 °C
COc1cc(C(N)=O)nc(-c2cccc(C#C[C@]3(O)CCN(C)C3=O)c2)c1 | -0.77 °C | -0.62 °C

Structure (SMILES) | ΔTm [1] | ΔTm [2]
CC1CCN(C(=O)[C@H](CCn2cccc2C#N)NS(=O)(=O)c2cccc3[nH]ccc23)CC1 | 0.4 °C | 0.4 °C
C=C(F)C(=O)N1CCN(c2nc(OC[C@@H]3CCCN3C)nc3c2CCN(c2cccc4cccc(Cl)c24)C3)C[C@@H]1CC#N | 0.05 °C | -0.78 °C
CN[C@@H](C)C(=O)N[C@H](C(=O)N1CCC[C@H]1c1nc(C(=O)c2ccc(F)cc2)cs1)C1CCCCC1 | -3.21 °C | -1.98 °C
CC[C@@H](Nc1c(C#N)c(-c2ccc(-c3cccc(C)c3F)cc2)nc2cnccc12)C(=O)O | -1.25 °C | -1.3 °C
CN(C)[C@H]1CCN(c2cc(C(F)(F)F)c(C#N)c(Nc3cccc(CCC(=O)O)c3)n2)C1 | -0.8 °C | 0.26 °C
C=CC1C[C@]1(NC(=O)[C@@H]1C[C@@H](Oc2cc(-c3csc(NC(=O)C(C)C)n3)nc3c(Br)c(OC)ccc23)CN1C(=O)[C@@H](NC(=O)OC1CCCC1)C(C)(C)C)C(=O)O (stereo partly specified) | 1.06 °C | 2.85 °C
N#Cc1ccc(C#CC[C@@H](C#N)NC(=O)[C@@H]2CCCCN2)cc1F | -1.93 °C | 0.36 °C
CCCS(=O)(=O)N[C@H]1C[C@@H](N(C)c2ncnc3[nH]ccc23)C1 | -0.54 °C | -3.66 °C
CS(=O)(=O)NCC[C@H](NC(=O)c1cncc2c1cnn2-c1ccc(F)cc1)c1ccnc(S(C)(=O)=O)c1 | -0.38 °C | 0.28 °C
N#CN1CC[C@@H](C(=O)Nc2nc3c(s2)CN(C(=O)CN=[N+]=[N-])CC3)C1 | -1.95 °C | -0.82 °C
Cn1nccc1-c1ccc(Sc2cccc(C3(C(N)=O)CCOCC3)c2)cc1 | -0.19 °C | 0.56 °C
Cc1cc([N+](=O)[O-])c(NS(=O)(=O)c2cccc(C(=O)O)c2)cc1-c1cccnc1 | -0.44 °C | -2.82 °C
CN(CC(=O)Nc1ccc(F)c(F)c1F)C(=O)c1ccc2c(c1)OCCO2 | -2.94 °C | -2.59 °C
CN1CC(=O)N(C)c2cnc(Nc3ccc(NC(=O)Nc4cccc(C(=O)O)c4)cc3)nc21 | 0.02 °C | -0.69 °C
CNC(=O)COc1cc2cc(Nc3nc(N4CCC(C(=O)N(C)C)CC4)ncc3Cl)cc(OC)c2n(C)c1=O | -1.01 °C | -0.08 °C
C[C@H](CCC(=O)O)[C@H]1CC[C@H]2[C@@H]3[C@H](O)C[C@@H]4C[C@H](O)CC[C@]4(C)[C@H]3C[C@H](O)[C@]12C | -2.7 °C | -2.48 °C
N[C@@H](CC(=O)O)Cn1nnc(-c2ccc(Oc3ncc(Cl)cc3F)cc2)n1 | -12.6 °C | -0.53 °C
CNCc1ccc(-c2cc(-c3nc(-c4ccc(S(=O)(=O)C(C)C)cc4)cnc3N)on2)cc1 | -2.54 °C | -0.96 °C
COc1c(OCCCN2CCOCC2)ccc2c1N=C(NC(=O)c1cnc(N)nc1)N1CCN=C21 | -0.74 °C | -2.86 °C
Cc1csc(S(=O)(=O)N(CC(C)C)c2cc3c(cc2OCc2ccc(C(=O)O)cc2)CCC3)n1 | -0.64 °C | -0.15 °C
COc1cc2c(NC3CCN(C(C)C)CC3)nc(C3CCCCC3)nc2cc1OCCCN1CCCC1 | -2.43 °C | -2.96 °C
CCOCCn1cc(C(=O)Nc2ccc(-n3nc(-c4cccnc4)cc3C(F)(F)F)cn2)ccc1=O | -2.09 °C | 0.27 °C
Cc1cccc(-c2nn3c(c2-c2ccnc4ccc(C(N)=O)cc24)CCC3)n1 | -2.31 °C | -2.8 °C
COc1c(NC(=O)c2cc3cccc(Oc4ccnc(C(=O)N5CCN(C)CC5)c4)c3n2C)cc(C(C)(C)C)cc1NS(C)(=O)=O | -2.76 °C | -2.21 °C
Cc1nn(-c2ccccc2)c(Nc2ccccc2C(=O)O)c1-c1cc2nccnc2c(F)c1F | -1.68 °C | 0.83 °C

Structure (SMILES) | ΔTm [1] | ΔTm [2]
NCc1ccc(OCCCc2sc(-c3ccc4c(c3)/C(=N/Nc3nc5ccccc5s3)CCC4)nc2C(=O)O)cc1 | -11 °C | -0.58 °C
CC(=O)Nc1cccc(-n2c(=O)n(C3CC3)c(=O)c3c(Nc4ccc(I)cc4F)n(C)c(=O)c(C)c32)c1 | -2.35 °C | -2.86 °C
CN(C)C(=O)c1sc2nc(N3CCC(S(C)(=O)=O)CC3)cc(C(F)(F)F)c2c1N | -3.42 °C and 1.01 °C | 0.17 °C and 0.19 °C
CN(C)c1ncc2cc(-c3ccc(-c4ncccc4F)cc3Cl)c(=O)n(C[C@H]3OC[C@H](N)CO3)c2n1 | -2 °C | -2.59 °C
Nc1nccc(-c2c(-c3ccc(F)cc3)ncn2C2CCCCC2)n1 | 0.24 °C | -0.83 °C
CCNc1ccc(-c2nn(-c3ccccc3C)c3c2C(C)Cc2nc(NC(=O)OC)sc2-3)cn1 (stereo unspecified) | -2.96 °C | -3.54 °C
CCCCc1oc2ccccc2c1C(=O)c1cc(I)c(OCCN(CC)CC)c(I)c1 | -4.02 °C | -4.38 °C
CNC(=O)c1nnc(NC(=O)C2CC2)cc1Nc1cccc(-c2ncn(C)n2)c1OC | -2.45 °C | -4.06 °C
COc1cc(-c2cn[nH]c2)ccc1C(=O)Nc1ccc2c(c1)CCNCC2 | -1.67 °C | -2.57 °C
CCC(F)(F)c1cc(N2CCC(S(C)(=O)=O)CC2)nc2sc(C(N)=O)c(N)c12 | -3.68 °C and -1.82 °C and -0.22 °C | 0.36 °C and -3.9 °C and -0.99 °C
COc1cc(C(=O)NC2CCN(C)CC2)ccc1Nc1ncc(C(F)(F)F)c(NCc2ccc(C)cc2N(C)S(C)(=O)=O)n1 | -2.71 °C | -3.38 °C
CC1(C)Oc2ncnc(N)c2N=C1c1ccc([C@H]2CC[C@H](CC(=O)O)CC2)cc1 | -1.69 °C | -0.57 °C
CN(C)C/C=C/C(=O)Nc1ccc(C(=O)Nc2cccc(Nc3ncc(Cl)c(-c4c[nH]c5ccccc45)n3)c2)cc1 | -2.3 °C | -1.56 °C
Cc1nn(C)c(COc2ccc(N3CCN(S(=O)(=O)N(C)C)CC3)cc2)c1-c1cccc2c(CCCOc3cccc4ccccc34)c(C(=O)O)n(CCN3CCOCC3)c12 | -12.6 °C | -0.84 °C
CN(C)CCCN1c2ccccc2Sc2ccc(Cl)cc21 | -1.94 °C | -3.45 °C
COc1cccc(CNc2ccc(S(=O)(=O)Nc3nc4ccccc4s3)cc2)c1O | 0.58 °C | 0.53 °C
CC(C(=O)Nc1cc(C#N)ccc1CCCC(=O)O)c1ccc(F)c2ccccc12 (stereo unspecified) | -0.24 °C | -1.35 °C
Clc1ccccc1C(c1ccccc1)(c1ccccc1)n1ccnc1 | -5.6 °C | -5.38 °C
COc1ccc(S(=O)(=O)N2CCOCC2)cc1Nc1ccc2c(n1)N(C1CCOCC1)[C@H](C)C(=O)N2C | 5.07 °C | -1.05 °C
Cc1sc(C(=O)c2cncnc2N[C@@H]2C[C@H](COS(N)(=O)=O)[C@@H](O)C2)cc1[C@@H]1NCCc2ccc(Cl)cc21 | -4.45 °C | -0.84 °C
C[C@@H]1CC(=O)N(C2CC2)N=C1c1ccc(NC(=O)N2Cc3ccncc3C2)cc1 | -0.04 °C | 0.48 °C
CC(C)(C)c1cnc(CSc2cnc(NC(=O)C3CCN(CC(=O)NCCOCCOCCOCCNc4cccc5c4C(=O)N(C4CCC(=O)NC4=O)C5=O)CC3)s2)o1 (stereo unspecified) | -1.66 °C | -1.74 °C
CC(=O)O[C@H]1C(=O)[C@@]2(C)[C@H]([C@H](OC(=O)c3ccccc3)[C@]3(O)C[C@H](OC(=O)[C@H](O)[C@@H](NC(=O)c4ccccc4)c4ccccc4)C(C)=C1C3(C)C)[C@]1(OC(C)=O)CO[C@@H]1C[C@@H]2O | -0.05 °C | -0.24 °C
